Source: PubChem BioAssay (NCI)
About 79,000 compounds went through this panel and 15% of them were active in at least one assay; those are over-represented in the sample as a whole. Cut-off read from the data, not from the text of the source: active = growth inhibition above about 70%; inactive = the rest.

Legend:
[1] = NCI Yeast Anticancer Drug Screen. Data for the rad50 strain (AID 155);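 note: 0% = growth of vehicle-only cultures of the same strain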; conditions: S. cerevisiae rad50 strain growth inhibition; at 50.0 µM; active compounds read high
Method in brief: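 Compounds were tested on a yeast strain with an engineered DNA damage repair alteration; the reported value is growth inhibition normalised to vehicle treatment.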

[2] = NCI Yeast Anticancer Drug Screen. Data for the mec2-1 strain (AID 157); conditions: S. cerevisiae mec2-1 strain, at 50.0 µM, active compounds read high
Method in brief: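 Growth inhibition is read against vehicle-treated controls after compound exposure of the mec2-1 yeast strain, which is defective in DNA damage repair or cell cycle control.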

[3] = NCI Yeast Anticancer Drug Screen. Data for the sgs1 mgt1 strain (AID 161);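 note: 0% = growth of cultures given vehicle only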; conditions: S. cerevisiae sgs1 mgt1 strain, at 50.0 µM, active compounds read high
Method in brief: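 Percent growth inhibition was derived by comparing compound-exposed mutant yeast with vehicle-exposed cultures. The strain carries alterations in DNA damage repair.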

[4] = NCI Yeast Anticancer Drug Screen. Data for the cln2 rad14 strain (AID 165);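 note: 0% = growth equal to vehicle treated cultures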; conditions: S. cerevisiae cln2 rad14 strain, at 50.0 µM, active compounds read high
Method in brief: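 Growth inhibition, relative to vehicle-treated controls, is the read-out. The test organism is a yeast strain with defined genetic alterations, cln2 rad14.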

[5] = NCI Yeast Anticancer Drug Screen. Data for the bub3 strain (AID 167); conditions: S. cerevisiae bub3 mutant strain, at 50.0 µM, active compounds read high
Method in brief: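 Growth of a checkpoint-deficient yeast mutant is measured after compound exposure. Values represent inhibition relative to vehicle.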

[6] = NCI Yeast Anticancer Drug Screen. Data for the mlh1 rad18 strain (AID 175); conditions: S. cerevisiae mlh1 rad18 strain growth inhibition; at 50.0 µM; active compounds read high
Method in brief: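 Cells of a genetically altered yeast strain, deficient in DNA damage repair, were treated with compound. Their growth was then compared with that of vehicle-treated cultures to give inhibition.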

Measured: growth inhibition

COc1cc(-c2cccs2)sc1-c1cccs1
inactive: [1] 10.4% | [2] -7.15% | [3] 31.4% | [4] 8.95% | [5] 19.6% | [6] 13.2%

CCOC(=O)\C(C#N)=C/C=C(C)/C(C)=C/Nc1ccc([N+](=O)[O-])cc1[N+](=O)[O-]
inactive: [1] 10.9% | [2] 7.85% | [3] -18.4% | [4] -5.2% | [5] 0.8% | [6] 22.6%

CN(CCNC(=O)NCCCCCCNC(=O)NCCN(C)c1ccccc1)c1ccccc1
inactive: [1] -6% | [2] -44% | [3] -6.7% | [4] -33.2% | [5] 3.45% | [6] -5.05%

CC(=O)NC(CCCNC(=O)OCc1ccccc1)C(=O)NCc1ccccc1 (configuration not stated)
inactive: [1] -9.1% | [2] -20.9% | [3] -30% | [4] -1.35% | [5] -16.9% | [6] -36%

CCCC(C)C1CCC(=O)CC1 (configuration not stated)
inactive: [1] 5.85% | [2] 0.3% | [3] 0.75% | [4] -4.3% | [5] 1.95% | [6] -0.2%

CC(NC(=O)C(C)(C)C)c1ccc(-c2ccccc2)cc1 (configuration not stated)
inactive: [1] 11.8% | [2] 29.6% | [3] 9.2% | [4] 12.6% | [5] 2% | [6] 10.8%

CCCCCCCCCCCCCCCc1c(NC(C)(CC(C)(C)O)[P+](=O)O)c(=O)n(C)n1C (configuration not stated)
inactive: [1] -52.2% | [2] -31.1% | [3] -30.9% | [4] -25.2% | [5] -33.8% | [6] -33.4%

C[N+]12CCCCC1CC2 (configuration not stated)
inactive: [1] 29.4% | [2] -5.25% | [3] -7.35% | [4] -39.5% | [5] -40.3% | [6] 9.85%

CC(=O)C1CC(CCC2([N+](=O)[O-])CCC(C)(O)C(C(C)=O)C2)([N+](=O)[O-])CCC1(C)O (configuration not stated)
inactive: [1] 3.3% | [2] 5.05% | [3] 6.7% | [4] 2.6% | [5] 12.3% | [6] 20.6%

Oc1ccc2cc(O)ccc2c1
inactive: [1] -5.45% | [2] -25.6% | [3] -1.7% | [4] -7.8% | [5] -20.4% | [6] -5.85%

Brc1ccc(Br)c2nc(/C=C/c3ccccc3)ccc12
inactive: [1] 11.8% | [2] 1.85% | [3] -7% | [4] -22.6% | [5] 2.45% | [6] 8.25%

CC(C)Sc1nc2ccc(NC(=O)/C=C/C(=O)O)cc2s1
inactive: [1] 18.9% | [2] 8.65% | [3] 4.95% | [4] 14.1% | [5] 13.7% | [6] 12.1%

O=[N+]([O-])c1ccc(/C(=C/c2ccc(F)cc2)S(=O)(=O)c2ccccc2)o1
inactive: [1] 37.4% | [2] 19.4% | [3] 50.3% | [4] -0.65% | [5] 8.4% | [6] 39.4%

Cc1cccc(NC(=O)/C=C/c2ccccc2)n1
inactive: [1] 6.15% | [2] -26.5% | [3] -4.3% | [4] -81.3% | [5] 9.15% | [6] -22.4%

CCCCOC(=O)c1ccc(NC(=O)CCC(C)Cl)cc1 (configuration not stated)
inactive: [1] -15.7% | [2] 13.2% | [3] -2.1% | [4] -22.2% | [5] 16.8% | [6] 6.6%

CSc1nc(SC)c2cnn(C3OC(CO)C(O)C3O)c2n1 (configuration not stated)
inactive: [1] 12% | [2] -1.1% | [3] 20.9% | [4] 3.25% | [5] 16.4% | [6] 33.4%

CC1OC(c2ccccc2)OC1C (configuration not stated)
inactive: [1] 18.6% | [2] -4.65% | [3] -6.9% | [4] -29.9% | [5] -18.9% | [6] 11.8%

CN(C)C1=Nc2ccccc2C(=S)N2CSCC12 (configuration not stated)
inactive: [1] -29% | [2] -37.1% | [3] -16.9% | [4] -12.2% | [5] -63.8% | [6] -20.3%

O=c1[nH]c2ccccc2c2ccc(Br)cc12
inactive: [1] 17.4% | [2] -6.1% | [3] -2.65% | [4] 7.3% | [5] -3% | [6] 18.5%

NC(=S)NNC(=S)NC(=O)c1ccco1
inactive: [1] -39.8% | [2] 5.55% | [3] 5.05% | [4] 14.3% | [5] 22.1% | [6] -18.7%

Cc1nn(C23CC4CC(CC(C4)C2)C3)c(C(Cl)Cl)c1Cl
inactive: [1] -4.4% | [2] -7.95% | [3] 2.7% | [4] -8.75% | [5] 2.05% | [6] 4.7%

CNc1ccc(/C=C/c2ccnc3ccccc23)cc1
inactive: [1] 31.2% | [2] 46.2% | [3] 68.3% | [4] 27.6% | [5] 42.1% | [6] 49.8%

C=CCOCCC(OCC=C)OCC=C
inactive: [1] 1.25% | [2] 7.75% | [3] 4.4% | [4] -23.9% | [5] -1.3% | [6] 8.85%

CN(C)CCC(/C=C/c1ccccc1)=N\Nc1ccccc1
inactive: [1] 19.6% | [2] -14.9% | [3] -11.9% | [4] 5.5% | [5] -12.8% | [6] 36.5%

Nc1nc(N)c(N=Nc2cc(Cl)c([N+](=O)[O-])cc2Cl)c(=O)[nH]1
inactive: [1] 13.2% | [2] -3.75% | [3] -10.9% | [4] -7.15% | [5] -1.35% | [6] -11.1%

Brc1ccncc1
inactive: [1] -10.7% | [2] -47.5% | [3] -1.55% | [4] 3.35% | [5] -21.9% | [6] -13.6%

O=C(OCc1ccccc1)N(CCCCN(CCCNC(=O)C(F)(F)F)C(=O)OCc1ccccc1)CCCNC(=O)C(F)(F)F
inactive: [1] -14.8% | [2] -9.7% | [3] 21.4% | [4] 20.4% | [5] 21.8% | [6] -33.8%

CCOC(=O)C1=NC(c2ccccc2)(c2ccccc2)OC1=C(Cl)Cl
inactive: [1] 0.8% | [2] -16.4% | [3] -0.2% | [4] 19.8% | [5] -11.4% | [6] -10.5%

O=C(O)CCBr
inactive: [1] 8.1% | [2] -10.1% | [3] 44.5% | [4] 0% | [5] 6.5% | [6] 43.8%

O=C(Oc1c(Cl)c(Cl)c(Cl)c(Cl)c1Cl)Oc1c(Cl)c(Cl)c(Cl)c(Cl)c1Cl
inactive: [1] -13.7% | [2] -8.25% | [3] 19.1% | [4] -15.1% | [5] 12.8% | [6] 3.4%

CC(Cc1ccco1)(C(=O)O)C(=O)O
inactive: [1] 11.8% | [2] 16.3% | [3] -14.8% | [4] -1.3% | [5] -11.8% | [6] -11.6%

C/C(=C/C(C)O)c1ccccc1 (configuration not stated)
inactive: [1] -13.6% | [2] -3.85% | [3] -15.2% | [4] 4.9% | [5] -6.1% | [6] -6.9%

O=C(O)COc1cc([N+](=O)[O-])c(Cl)cc1Cl
inactive: [1] 7.75% | [2] -11.9% | [3] 18.6% | [4] 15.6% | [5] -1.4% | [6] 20.6%

CSCCOC(=O)C1C2CCC(O2)C1C(=O)O (configuration not stated)
inactive: [1] 11.1% | [2] 10.6% | [3] 1.55% | [4] 9.25% | [5] -0.6% | [6] 17.6%

CC(N=Nc1ccccc1)/N=N/c1nn[nH]n1 (configuration not stated)
inactive: [1] 23.8% | [2] -12.2% | [3] -11.6% | [4] -84% | [5] -22% | [6] -3.25%

Nc1ccccc1C(=O)Nc1ccccn1
inactive: [1] 4.05% | [2] -1.1% | [3] 0.5% | [4] 5.35% | [5] 0.45% | [6] -6.25%

O=C(O)c1cccc2cnccc12
inactive: [1] -40.6% | [2] -17.6% | [3] -26.9% | [4] 1.3% | [5] -13.3% | [6] -8.7%

OC1CNC(=S)NC1
inactive: [1] -8.85% | [2] -10.2% | [3] -12.6% | [4] -22.2% | [5] -5.2% | [6] 12.9%

c1ccc(-c2nc(-c3ccccc3SSc3ccccc3-c3nc(-c4ccccc4)nn3-c3ccccc3)n(-c3ccccc3)n2)cc1
inactive: [1] -14.5% | [2] -6.3% | [3] 0.8% | [4] 3.25% | [5] -8.8% | [6] 18.9%

Cc1ccc(N=Nc2ccc(C)cc2NC(=O)/C=C/c2ccccc2)cc1
inactive: [1] -21.5% | [2] -34.5% | [3] 6.65% | [4] 8.4% | [5] -6.35% | [6] -8.65%

CC12CCC(c3cn[nH]c31)C2(C)C (configuration not stated)
inactive: [1] 16.1% | [2] 20.8% | [3] 19.9% | [4] -6.6% | [5] -0.35% | [6] 0.7%

Cc1n[nH]c(=S)n1C
inactive: [1] -25.2% | [2] -6.05% | [3] -4.25% | [4] -23.2% | [5] 8.55% | [6] 12.8%
